For some assays here: Entries with a potency or affinity are not part of this list.
Assays:
Set-up in all cases: scale not given: direction of the effect not stated beside the values
[1] = target: Protein translocase subunit SecA (Escherichia coli (strain K12)) (UniProt P10408); experiment: Assay to Identify E. coli SecA ATPase Inhibitors; type: functional; settings: 30 µM
[2] = target: T1, Ubiquitin-activating enzyme e1, putative (Leishmania donovani (strain BPK282A1)) (UniProt E9BSI1); experiment: Leishmania donovani Ubiquitin Activating Enzyme (LdE1); type: functional; settings: 30 µM
T1 sequence (whole entry): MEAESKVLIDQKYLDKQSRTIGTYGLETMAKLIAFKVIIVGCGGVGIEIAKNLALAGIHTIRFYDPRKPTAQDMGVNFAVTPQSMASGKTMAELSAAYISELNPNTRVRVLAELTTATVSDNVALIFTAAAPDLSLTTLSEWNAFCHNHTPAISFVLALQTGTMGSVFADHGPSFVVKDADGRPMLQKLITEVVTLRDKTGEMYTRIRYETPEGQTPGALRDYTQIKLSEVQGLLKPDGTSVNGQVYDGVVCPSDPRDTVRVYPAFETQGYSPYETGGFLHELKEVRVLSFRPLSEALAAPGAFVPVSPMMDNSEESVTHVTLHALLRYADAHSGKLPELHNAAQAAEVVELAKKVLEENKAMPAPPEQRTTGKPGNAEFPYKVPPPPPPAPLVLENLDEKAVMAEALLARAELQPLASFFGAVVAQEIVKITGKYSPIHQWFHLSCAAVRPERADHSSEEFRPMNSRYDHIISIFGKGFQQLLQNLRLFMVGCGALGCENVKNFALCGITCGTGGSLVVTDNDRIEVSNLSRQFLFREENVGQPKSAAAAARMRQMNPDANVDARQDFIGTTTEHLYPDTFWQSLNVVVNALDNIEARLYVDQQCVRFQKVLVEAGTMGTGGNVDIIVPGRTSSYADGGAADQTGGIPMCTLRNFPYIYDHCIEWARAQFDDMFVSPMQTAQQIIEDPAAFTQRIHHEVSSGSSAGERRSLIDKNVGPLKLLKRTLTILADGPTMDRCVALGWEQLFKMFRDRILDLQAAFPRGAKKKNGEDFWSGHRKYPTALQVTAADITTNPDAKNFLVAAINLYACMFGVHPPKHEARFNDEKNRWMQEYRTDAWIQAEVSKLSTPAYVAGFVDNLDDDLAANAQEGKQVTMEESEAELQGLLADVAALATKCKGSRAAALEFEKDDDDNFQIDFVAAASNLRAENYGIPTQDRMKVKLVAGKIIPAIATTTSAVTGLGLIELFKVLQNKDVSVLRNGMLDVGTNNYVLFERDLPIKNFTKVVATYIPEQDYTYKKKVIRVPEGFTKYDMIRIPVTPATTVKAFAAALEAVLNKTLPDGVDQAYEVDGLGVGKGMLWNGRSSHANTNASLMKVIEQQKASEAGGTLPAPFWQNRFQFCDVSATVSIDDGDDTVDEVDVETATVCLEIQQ

[3] = target: AMP-activated protein kinase, AMPK (Homo sapiens) (UniProt P54646+O43741+P54619+Q9UGJ0+Q9Y478+Q13131+Q9UGI9); experiment: AMP-dependent Kinase enzyme assay. An in vitro enzyme assay that detects ADP turnover that is directly proportional to AMPK activity. This uses naive AMPK that is activated during the assay with MK-8722; type: functional; settings: 30 µM
[4] = target: Sialic acid-binding Ig-like lectin 9 (Homo sapiens) (UniProt Q9Y336); experiment: Hs-Siglec9 ALPHAscreen SOP 20170721; settings: 10 µM
Sequence of Sialic acid-binding Ig-like lectin 9 (Homo sapiens) (Q9Y336 whole entry): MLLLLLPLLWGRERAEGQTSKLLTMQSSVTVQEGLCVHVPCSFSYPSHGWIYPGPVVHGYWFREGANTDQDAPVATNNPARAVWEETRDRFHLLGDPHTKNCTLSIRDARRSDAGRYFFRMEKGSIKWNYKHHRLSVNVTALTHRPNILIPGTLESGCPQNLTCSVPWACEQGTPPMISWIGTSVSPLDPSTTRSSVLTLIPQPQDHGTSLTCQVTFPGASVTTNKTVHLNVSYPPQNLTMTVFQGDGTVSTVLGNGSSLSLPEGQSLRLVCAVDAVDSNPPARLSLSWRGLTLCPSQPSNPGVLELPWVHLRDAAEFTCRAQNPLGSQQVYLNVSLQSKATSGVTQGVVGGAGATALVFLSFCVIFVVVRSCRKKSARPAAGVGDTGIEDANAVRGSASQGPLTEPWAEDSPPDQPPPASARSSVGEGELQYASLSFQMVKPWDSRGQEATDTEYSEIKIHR

[5] = test system: Trypanosoma cruzi; experiment: Trypanosoma cruzi phosphomannomutase and mannose-1-phosphate guanylyltransferase assay; type: functional; settings: 10 µM
[6] = target: T2, Arginase-2, mitochondrial (Homo sapiens) (UniProt P78540); experiment: in vitro enzyme assay to detect the production of urea directly proportional to the activity of Arginase II; type: functional; settings: 33.3 µM; further: in the data most compounds retested in dose-response had high values
T2 sequence (whole entry): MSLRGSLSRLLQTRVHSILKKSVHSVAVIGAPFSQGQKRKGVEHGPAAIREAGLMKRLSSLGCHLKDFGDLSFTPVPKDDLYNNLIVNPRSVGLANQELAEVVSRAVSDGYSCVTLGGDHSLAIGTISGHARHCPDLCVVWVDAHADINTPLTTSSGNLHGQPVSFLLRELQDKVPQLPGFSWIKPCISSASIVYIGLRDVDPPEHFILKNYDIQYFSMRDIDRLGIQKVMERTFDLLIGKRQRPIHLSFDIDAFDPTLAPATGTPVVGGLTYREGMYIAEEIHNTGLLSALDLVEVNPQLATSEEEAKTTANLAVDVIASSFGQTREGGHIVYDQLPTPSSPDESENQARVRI

[7] = target: T3, Proteasome subunit beta (Trypanosoma cruzi) (UniProt O96673); experiment: Trypanosoma cruzi proteasome chymotrypsin-like activity (TcProtChymo) assay.; further: in the data most compounds retested in dose-response had high values; type: functional; settings: 9.37 µM
T3 sequence (whole entry): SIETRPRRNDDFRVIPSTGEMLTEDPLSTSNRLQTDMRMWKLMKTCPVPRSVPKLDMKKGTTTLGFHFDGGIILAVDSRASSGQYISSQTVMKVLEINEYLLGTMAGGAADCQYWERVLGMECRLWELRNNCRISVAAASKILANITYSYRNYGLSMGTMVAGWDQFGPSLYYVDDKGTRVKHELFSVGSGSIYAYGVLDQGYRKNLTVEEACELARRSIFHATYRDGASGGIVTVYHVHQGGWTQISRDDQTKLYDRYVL

[8] = species: Homo sapiens; experiment: To identify inhibition of the IFN signalling (Jak-Stat) pathway via expression of an eGFP reporter gene under the control of an IFN-stimulated response element (ISRE) containing MxA promoter.; type: functional; settings: 30 µM
[9] = target: T4, Tyrosyl-tRNA synthetase, putative (Trypanosoma cruzi (strain CL Brener)) (UniProt Q4DSP6); experiment: Trypanosoma cruzi tyrosyl tRNA synthetase (TcYRS) _High Tyrosine SOP; type: functional; settings: 30 µM; further: in the data most compounds retested in dose-response had high values
T4 sequence (whole entry): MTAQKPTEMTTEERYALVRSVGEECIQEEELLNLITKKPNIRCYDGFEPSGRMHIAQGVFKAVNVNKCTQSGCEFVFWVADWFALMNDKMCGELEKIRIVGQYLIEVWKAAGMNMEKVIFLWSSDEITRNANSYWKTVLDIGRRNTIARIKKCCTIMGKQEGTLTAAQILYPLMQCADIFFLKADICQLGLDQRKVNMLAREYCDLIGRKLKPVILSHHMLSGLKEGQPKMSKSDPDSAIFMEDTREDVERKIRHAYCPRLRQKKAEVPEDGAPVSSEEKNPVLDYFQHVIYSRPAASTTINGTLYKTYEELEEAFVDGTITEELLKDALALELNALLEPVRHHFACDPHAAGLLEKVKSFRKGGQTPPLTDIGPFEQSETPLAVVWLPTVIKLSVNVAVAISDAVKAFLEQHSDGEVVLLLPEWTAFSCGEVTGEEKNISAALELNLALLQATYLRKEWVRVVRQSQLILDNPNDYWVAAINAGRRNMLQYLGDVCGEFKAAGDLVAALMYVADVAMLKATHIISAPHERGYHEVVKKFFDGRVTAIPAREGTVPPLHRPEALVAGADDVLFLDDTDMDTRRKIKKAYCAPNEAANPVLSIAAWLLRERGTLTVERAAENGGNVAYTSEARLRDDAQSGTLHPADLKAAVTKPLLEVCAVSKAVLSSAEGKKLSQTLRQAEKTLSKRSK

[10] = target: T4, Tyrosyl-tRNA synthetase, putative (Trypanosoma cruzi (strain CL Brener)); experiment: Trypanosoma cruzi tyrosyl tRNA synthetase (TcYRS) SOP; type: functional; settings: 30 µM
[11] = target: Chromo domain-containing protein 1 (Saccharomyces cerevisiae (strain ATCC 204508 / S288c) (Baker's yeast)) (UniProt P32657); experiment: ScCHD-1 Enzyme Inhibition Assay; type: functional; settings: 30 µM; further: in the data most compounds retested in dose-response had high values
Sequence of Chromo domain-containing protein 1 (Saccharomyces cerevisiae (strain ATCC 204508 / S288c) (Baker's yeast)) (P32657 whole entry, the tested form may be a part): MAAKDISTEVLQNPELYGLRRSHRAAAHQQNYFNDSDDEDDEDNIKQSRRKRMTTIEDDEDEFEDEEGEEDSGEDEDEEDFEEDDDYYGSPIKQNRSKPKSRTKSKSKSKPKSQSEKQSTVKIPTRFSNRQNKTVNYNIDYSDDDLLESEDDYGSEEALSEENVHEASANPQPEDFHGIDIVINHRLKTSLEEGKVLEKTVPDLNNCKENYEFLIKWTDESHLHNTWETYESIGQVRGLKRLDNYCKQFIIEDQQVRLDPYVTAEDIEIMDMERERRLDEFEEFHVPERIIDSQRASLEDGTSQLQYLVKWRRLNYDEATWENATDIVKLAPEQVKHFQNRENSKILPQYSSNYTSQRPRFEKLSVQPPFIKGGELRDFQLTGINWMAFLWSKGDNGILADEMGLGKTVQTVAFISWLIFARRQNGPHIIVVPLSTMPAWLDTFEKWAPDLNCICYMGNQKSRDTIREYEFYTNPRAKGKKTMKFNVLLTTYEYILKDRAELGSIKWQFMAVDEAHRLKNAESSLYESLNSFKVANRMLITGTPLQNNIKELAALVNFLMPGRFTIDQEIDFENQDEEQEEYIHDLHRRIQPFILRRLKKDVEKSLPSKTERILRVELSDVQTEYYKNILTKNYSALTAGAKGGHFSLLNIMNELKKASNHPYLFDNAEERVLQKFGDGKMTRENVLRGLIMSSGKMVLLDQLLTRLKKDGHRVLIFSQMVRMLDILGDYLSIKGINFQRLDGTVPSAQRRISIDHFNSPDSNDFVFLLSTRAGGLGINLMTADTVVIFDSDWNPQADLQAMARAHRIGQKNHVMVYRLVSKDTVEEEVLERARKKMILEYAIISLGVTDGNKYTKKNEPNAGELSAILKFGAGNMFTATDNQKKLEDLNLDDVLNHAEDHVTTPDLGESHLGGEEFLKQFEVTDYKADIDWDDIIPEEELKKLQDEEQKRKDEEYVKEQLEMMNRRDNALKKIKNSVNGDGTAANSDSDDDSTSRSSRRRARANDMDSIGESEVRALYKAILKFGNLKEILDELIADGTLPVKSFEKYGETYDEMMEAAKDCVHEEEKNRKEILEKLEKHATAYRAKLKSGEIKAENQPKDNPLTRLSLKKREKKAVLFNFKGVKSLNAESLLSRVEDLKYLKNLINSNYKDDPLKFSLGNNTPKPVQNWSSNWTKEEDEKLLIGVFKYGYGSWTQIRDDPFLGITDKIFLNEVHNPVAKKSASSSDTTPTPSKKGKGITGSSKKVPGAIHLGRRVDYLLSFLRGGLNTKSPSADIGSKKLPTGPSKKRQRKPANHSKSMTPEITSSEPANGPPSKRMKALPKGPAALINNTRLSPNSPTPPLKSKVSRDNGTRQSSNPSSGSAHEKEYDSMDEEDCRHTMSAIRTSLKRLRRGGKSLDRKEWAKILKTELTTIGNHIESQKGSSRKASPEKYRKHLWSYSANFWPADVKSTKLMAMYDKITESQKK

Sequence of Protein translocase subunit SecA (Escherichia coli (strain K12)) (P10408 whole entry): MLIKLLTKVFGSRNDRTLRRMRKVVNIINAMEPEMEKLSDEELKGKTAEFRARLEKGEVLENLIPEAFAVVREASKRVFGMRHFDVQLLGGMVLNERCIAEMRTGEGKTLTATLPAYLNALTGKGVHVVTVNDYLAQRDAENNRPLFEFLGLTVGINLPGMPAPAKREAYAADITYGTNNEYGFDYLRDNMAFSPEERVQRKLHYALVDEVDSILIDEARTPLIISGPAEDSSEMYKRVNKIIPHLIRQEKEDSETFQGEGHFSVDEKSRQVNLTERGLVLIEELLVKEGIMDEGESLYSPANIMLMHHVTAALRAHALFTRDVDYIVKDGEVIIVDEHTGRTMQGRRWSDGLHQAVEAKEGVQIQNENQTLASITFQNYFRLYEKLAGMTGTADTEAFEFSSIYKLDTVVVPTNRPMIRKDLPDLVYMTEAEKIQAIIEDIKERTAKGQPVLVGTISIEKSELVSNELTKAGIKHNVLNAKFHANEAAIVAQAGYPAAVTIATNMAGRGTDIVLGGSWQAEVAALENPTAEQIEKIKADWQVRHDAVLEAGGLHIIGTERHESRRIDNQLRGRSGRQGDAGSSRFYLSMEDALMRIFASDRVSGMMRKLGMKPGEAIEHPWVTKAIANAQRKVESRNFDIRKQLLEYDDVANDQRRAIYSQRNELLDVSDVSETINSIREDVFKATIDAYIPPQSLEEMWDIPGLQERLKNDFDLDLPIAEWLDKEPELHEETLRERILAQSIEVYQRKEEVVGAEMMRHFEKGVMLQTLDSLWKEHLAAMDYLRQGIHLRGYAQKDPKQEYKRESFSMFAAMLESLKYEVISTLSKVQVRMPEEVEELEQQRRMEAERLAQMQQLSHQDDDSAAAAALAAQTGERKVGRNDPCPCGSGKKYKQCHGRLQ

| SMILES | Percent Effect [1] | Percent Effect [2] | Percent Effect [3] | Percent Effect [4] | Percent Effect [5] | Percent Effect [6] | Percent Effect [7] | Percent Effect [8] | Percent Effect [9] | Percent Effect [10] | Percent Effect [11] |
| --- | --- | --- | --- | --- | --- | --- | --- | --- | --- | --- | --- |
| CC(C)Cc1noc(CN2CCN(c3nccs3)CC2)n1 | -8.59% | 10.4% | 5.21% | 0.0825% | -5.99% | -2.13% | 6.25% | 33.3% | 0.971% | 7.32% | -3.68% |
| Cc1noc([C@H]2COC[C@H]3CN(C(=O)Cc4ccc(F)cc4)C[C@H]32)n1 | -6.71% | 10.8% | -2.57% | 13.3% | 3.91% | 3.75% | 7.18% | -8.46% | 5.94% | 11% | -1.22% |
| O=C(CN1CCN(CC(O)C2CC2)CC1)NCc1ccc(F)cc1 (centres undefined) | -3.06% | 10.4% | 6.87% | 0.218% | 4.83% | 9.68% | 13.1% | 22.2% | 8.47% | 19.2% | -7.59% |
| CCn1cc2c(n1)CN(Cc1ccncc1)CC2COCC1CC1 (centres undefined) | -3.54% | 10.7% | 12.3% | 6.03% | -1.97% | -0.699% | 10.7% | 4.31% | 6.38% | 11.5% | -6.9% |

From ChEMBL document CHEMBL3988442, “University of Dundee, Small-Polar-MMV Screening Library” (2021)
